In the library only some 27% were active in any assay of this set; here they are far more common.
CYP2C9 inh = inhibitors of human CYP2C9; P11712; CYP2C9 Supersomes, luciferin-H conversion, luminescence; inhibition, % at 5 µM; hit rate 20% among 96,000;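 active = blocking of liver enzyme CYP2C9 beyond about 50% at 5 µM, limit read from the data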
Cav32 inh = blocks human Cav3.2 T-type calcium channel; O95180; Cav3.2-expressing cells, Fluo-4 calcium fluorescence FDSS; active compounds read low; B-score at 10 µM; hit rate 4% among 100,000; AID 449739;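 active = single-dose well whose peak fluorescence ratio is a statistical outlier from its plate by either plate-standardised score or position-corrected B-score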
PTK2B oligo ant = antagonists of human Pyk2 oligomerization; Q14289; Q293 cells, Pyk2 FERM NanoBiT luminescence; active compounds read low; z-score (the deposit names both 25 µM and 10 µM); hit rate 0.83% among 99,000;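 active = Z-score of -3 or lower, scaled per plate to the spread of control and sample wells; inactive = z-score above -3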;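 note: negative z-score means lost luminescence so less FERM oligomerization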
CYP2C19 inhib = human CYP2C19 inhibition | P33261 | CYP2C19 Supersomes, luciferin-H EGE luminescence, 30 min | inhibition, % at 5 µM | hit rate 21% among 96,000 | AID 778;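 active = CYP2C19 inhibition above a set limit at 5 µM in the primary screen, cut at about 50% in these data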
CYP2C9 act = increases human cytochrome P450 2C9 activity; recombinant CYP2C9, luciferin-H conversion, luminescence; active compounds read high; factor 1 = untreated enzyme, 0 = blocked; activation factor at 5 µM; hit rate 1.4% among 96,000; AID 1024;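 active = activation factor of 2 or more for CYP2C9 at a 5 µM dose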
CYP2C19 act = increases human CYP2C19 enzyme activity; P33261; recombinant CYP2C19, luciferin-H EGE luminescence; active compounds read high; 0 = fully inhibited enzyme, 1 = untreated enzyme; activation factor at 5 µM; 96,000 tested, under 10 active; AID 1025;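 active = activation factor of at least 2 at 5 µM in the primary screen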
Hits are given with their value; i = inactive; nt = no result shown.

SMILES	CYP2C9 inh	Cav32 inh	PTK2B oligo ant	CYP2C19 inhib	CYP2C9 act	CYP2C19 act
CN1CCN(C(=O)CN(CCc2ccccc2)S(C)(=O)=O)CC1	i	nt	i	i	i	i
CCOC(=O)c1c(-c2cccc([N+](=O)[O-])c2)csc1NC(=O)CCCOc1ccccc1OC	nt	-4.8	i	nt	nt	nt
O=C(COC(=O)C12CC3CC(CC(C3)C1)C2)Nc1ccc(OC(F)F)cc1	i	-6.2	i	i	i	i
COc1ccc(NC(=O)CSc2nnc(-c3ccccc3C)n2N)cc1	74.1	i	i	57.6	i	i
CCN(CC(O)COc1ccc(OCC(O)CN(CC)C2CCCCC2)cc1)C1CCCCC1 (configuration not stated)	nt	i	i	nt	nt	nt
Cc1ccc(NC(=O)Nc2ccc(F)cc2)nc1	i	i	i	57	i	i
CC(NC(=O)c1ccco1)C1COc2ccccc2O1 (configuration not stated)	i	i	i	i	i	i
O=[N+]([O-])c1cc(-n2cnnn2)ccc1N1CCC(Cc2ccccc2)CC1	62.3	i	i	i	i	i
c1ccn(-c2ncnc3sc4c(c23)CCCC4)c1	i	i	i	96	i	i
COc1ccc(OC)c(S(=O)(=O)NCc2cn3c(C)csc3n2)c1	i	i	nt	i	i	i
Cc1ccccc1-n1c(SC(C)C(=O)N2CCN(C)CC2)nc2ccccc2c1=O (configuration not stated)	i	nt	i	i	i	i
O=C(NC(NC(=S)Nc1cccc(C(=O)O)c1)C(Cl)(Cl)Cl)OCc1ccccc1 (configuration not stated)	nt	nt	i	nt	nt	nt
COC(=O)c1sccc1NC(=O)Cn1cnc2c1c(=O)n(C)c(=O)n2C	i	i	i	i	i	i
CCc1nc2c(cnn2-c2ccc(F)cc2)c(=O)n1-c1ccc(N2CCC(C)CC2)cc1	i	i	nt	50.3	i	i
CCC(CC)C(=O)OCC(=O)NC12CC3CC(CC(C3)C1)C2	i	i	i	94	i	i
Cc1[nH]n(-c2c(Cl)cc(Cl)cc2Cl)c(=O)c1C=Nc1ccc(S(=O)(=O)N2CCOCC2)cc1	nt	nt	i	nt	nt	nt
COC(=O)CNC(c1ccccc1)c1cc(Br)ccc1NS(=O)(=O)c1ccc(C)cc1 (configuration not stated)	nt	nt	i	nt	nt	nt
CCOC(=O)c1cc(C(=O)OCC)c2cccc(C)n2c1=O	i	i	i	i	i	i
CCOC(=O)c1nnn(CC(=O)Nc2cc(F)ccc2F)c1C(=O)OCC	i	i	i	68.2	i	i
COc1ccccc1CNC(=O)C1CCN(S(=O)(=O)c2ccc3c(c2)OCCCO3)CC1	nt	nt	i	nt	nt	nt
COCCn1c(SCc2nc(N)nc(Nc3ccccc3C)n2)nc2ccccc2c1=O	71	i	i	i	i	i
O=C(c1cccc(F)c1)N1CCCC(C(=O)N2CCCC2)C1 (configuration not stated)	i	i	i	i	i	i
CCC(Sc1nc2c(c(=O)n1CC)SC(C)C2)C(=O)OC (configuration not stated)	56	i	nt	i	i	i
COc1ccccc1N1CCN(C(=O)c2ccc3nc(-c4ccco4)c(-c4ccco4)nc3c2)CC1	nt	-6.21	i	nt	nt	nt
CCOc1ccc(/C=N/n2cnnc2)cc1	i	i	i	82	i	i
SMILES	CYP2C9 inh	Cav32 inh	PTK2B oligo ant	CYP2C19 inhib	CYP2C9 act	CYP2C19 act
COc1ccccc1N(CC(=O)NCc1ccccc1)S(C)(=O)=O	i	i	i	i	i	i
CN(C(=O)COc1ccccc1C(=O)NCCc1ccccc1)c1ccccc1	nt	nt	i	nt	nt	nt
Cc1ccc2oc(=O)n(CCCOc3ccccc3)c2c1	i	i	i	94	i	i
COc1cc(NC(=O)CCc2ccccc2)c(C(=O)O)cc1OC	i	i	i	i	i	i
O=C(CN1c2cccc3cccc(c23)S1(=O)=O)NCc1ccc2c(c1)OCO2	i	i	i	81	4.1	i
Cc1cc(C)n(-c2c(F)c(F)c(CN3CCOCC3)c(F)c2F)n1	i	i	i	i	i	i
O=C(CSc1nnc(-c2c[nH]c3ccccc23)o1)N1c2ccccc2CCc2ccccc21	92.4	i	i	78.8	i	i
O=C(Nc1nc(-c2ccccc2)cs1)C1CCCCN1S(=O)(=O)c1ccccc1 (configuration not stated)	92.5	i	-3.68	72.3	i	i
CCCCC(=O)Nc1cccc(NC(=O)c2ccc3c(c2)OCO3)c1	i	i	i	i	i	i
Cc1cc(C)c2c(N)c(C(=O)c3cccc(Cl)c3)sc2n1	nt	nt	i	nt	nt	nt
COc1ccccc1C1NC(=O)NC(C)=C1C(C)=O (configuration not stated)	nt	i	i	nt	nt	nt

Bioassay records as filed in PubChem.
